Screens as filed in PubChem.
Shown are actives, neighbours in structure and some others; about 3.2% of the full set was active somewhere.
15-hLO inh: 15-hLO (ALOX15) enzyme inhibition; Potency, µM (series often up to 57.1 µM), without a hit: at the top dose activity change, negative = inhibition, most hits filed as inhibitors; purified 15hLO-1, xylenol orange hydroperoxide absorbance; AID 887; P16050; 1.4% of 74,000 active; note: % is set by controls: 0 for no effect and ±100 for the full control effect; nearly all actives have a fitted effect of over 55% in size
Target sequence (P16050 whole entry, looked up): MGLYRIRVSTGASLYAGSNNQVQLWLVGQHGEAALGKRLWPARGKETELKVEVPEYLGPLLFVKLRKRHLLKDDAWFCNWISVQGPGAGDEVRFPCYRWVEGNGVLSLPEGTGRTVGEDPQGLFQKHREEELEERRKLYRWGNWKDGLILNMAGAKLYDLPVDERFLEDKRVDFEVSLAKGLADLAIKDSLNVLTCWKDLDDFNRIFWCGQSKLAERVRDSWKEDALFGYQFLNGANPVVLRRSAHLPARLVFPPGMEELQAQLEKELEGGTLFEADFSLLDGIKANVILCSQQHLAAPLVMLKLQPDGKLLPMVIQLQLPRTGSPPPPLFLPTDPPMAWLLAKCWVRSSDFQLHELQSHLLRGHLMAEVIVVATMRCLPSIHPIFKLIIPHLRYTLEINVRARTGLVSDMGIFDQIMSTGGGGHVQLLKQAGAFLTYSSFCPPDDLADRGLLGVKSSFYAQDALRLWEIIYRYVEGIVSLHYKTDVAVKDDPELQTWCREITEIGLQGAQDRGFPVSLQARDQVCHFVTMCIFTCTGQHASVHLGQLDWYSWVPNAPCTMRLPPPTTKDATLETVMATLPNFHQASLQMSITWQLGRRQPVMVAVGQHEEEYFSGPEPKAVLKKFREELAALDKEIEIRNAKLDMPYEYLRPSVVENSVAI
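Readout: Fe(III)-xylenol orange absorbance, 573-to-405 nm ratio as reaction progress. Enzyme 40 nM purified human 15hLO-1, substrate 50 uM arachidonic acid, 6 min RT after 15 min compound preincubation; Hepes pH 7.5 buffer with Triton X-100.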
CRE-bla Fsk: CRE-bla signaling modulation under forskolin stimulation; Potency, µM (series often up to 38.2 µM), for inactives: top-dose activity change, negative = inhibition, usual class: activators; CHO CRE-bla reporter (cAMP response element driving beta-lactamase), forskolin EC10, beta-lactamase ratio; 2.5% of 71,000 active; AID 662; active = well fitted activation curve with a large enough effect in the signal ratio, with a control signal flat, not every such curve was filed as active; inconclusive = small, poorly fitted or top-dose-only effect, or effect the other way, or a change in a side signal; the % refers to the signal ratio; note: % of control where 0% means no effect
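Beta-lactamase reporter under a cAMP responsive element in CHO cells; compounds tested in titration series against EC10 NKH 477, 3 h at 37 °C. Read-out: CCF4 FRET ratio 460nm/530nm (excitation 405nm) giving %Activity, fitted to AC50.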
ERK AVP inh: blocks ERK signaling stimulated by vasopressin. HEK293-V1b, vasopressin-stimulated pERK AlphaScreen. Potency, µM (highest dose often 57.5 µM), inactives show at the top dose activity, negative = inhibition, hits mostly inhibitors. 0.99% of 72,000 active. AID 995; note: % is set by controls: 0 for no effect and ±100 for the full control effect; nearly all actives have a fitted effect of over 55% in size
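HEK293 cells stably expressing V1b receptor, preincubated 30 min at 37 °C with compound, then stimulated 5 min with 25 nM vasopressin. Phospho-ERK by AlphaScreen SureFire after 5 h RT; normalized to DMSO and vasopressin; AC50 by Hill fit.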
ALOX15B inhib: 15-hLO-2 (ALOX15B) enzyme inhibition. 0.56% of 110,000 active. AID 881. Potency, µM (highest dose often 57.1 µM), inactives show top-dose activity change, negative = inhibition, most hits filed as inhibitors. purified 15hLO-2, xylenol orange hydroperoxide absorbance. O15296; note: % is set by controls: 0 for no effect and ±100 for the full control effect; nearly all actives have a fitted effect of over 60% in size
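Read-out: hydroperoxide product oxidises ferrous iron, measured as xylenol orange complex via the 573-to-405 nm absorbance ratio after 30 min. Reaction: 50 nM enzyme, 15 min compound preincubation, 45 uM arachidonic acid, 90 min RT, Hepes pH 7.5 with Triton X-100.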
* hit, by the source's call; ? = inconclusive; nt = no result shown; [ ] = remark or other dose. Unless noted, calls come from the whole dose curve; as a rule, active = well fitted inhibition curve with a large enough effect; inconclusive = small, poorly fitted or top-dose-only effect; inactive = no such curve, though single readings can be large or run the other way. Potency is the fitted concentration of half-maximal effect.

SMILES | 15-hLO inh | CRE-bla Fsk | ERK AVP inh | ALOX15B inhib
Cc1noc(C)c1-c1nccc(NCc2cccs2)n1 | -4% | ? | ? | 2%
CN(C)c1ncc2nc(-c3cccc(C#N)c3)c(=O)n(C[C@H]3CCCO3)c2n1 | 0% | ? | -19% | -2%
Cc1nc(N2CCCC2)c2nnn(Cc3ccccc3Cl)c2n1 | ? | 2.5µM* | -18% | 4%
c1c[nH]cn1 | -6% | -12% | 16% | -8%
COc1ccc(Nc2nc(N3CCCC3)nc(N3CCCC3)n2)c(OC)c1 | nt | nt | nt | 18%
NNC(=O)[C@@H](O)[C@H](O)[C@H](O)CO | 4%[11.4 µM] | -5%[7.6 µM] | -4%[11.5 µM] | -4%[11.4 µM]
CN(C)c1nc2c(Br)c(Br)c(Br)c(Br)c2[nH]1 | -15% | nt | ? | 13%
COc1ncc2nc(CCc3ccccc3)c(=O)n(CCC#N)c2n1 | 4% | ? | ? | 18%
COc1cc2c(cc1OC)-c1cc(NC3CCCCC3)nc(=O)n1CC2 | -7% | 2µM* | ? | -3%
Cc1nn(-c2ccc(F)cc2F)c2c1-c1nc(N3CCCC3)ncc1CC2 | 25µM* | ? | -24% | 4%
COc1ccc2nc(NC(=O)C3CCN(S(=O)(=O)c4cccs4)CC3)sc2c1 | nt | nt | nt | 7%
COc1cccc(-c2cc(NCc3cccnc3)ncn2)c1 | ? | ? | ? | -3%
Cc1noc(C)c1CSc1nc2[nH]ncc2c(=O)n1-c1ccccc1 | -27% | 10µM* | 13µM* | nt
O=C(O)C1CC2(C1)CC(C(=O)O)C2 (configuration not stated) | 7%[11.4 µM] | 2%[7.6 µM] | -9%[11.5 µM] | -8%[11.4 µM]
Oc1c(CN2CCN(c3ccccn3)CC2)cc(Cl)c2cccnc12 | -56% | ? | 32µM* | 50%
Cc1cnc(CNc2ncncc2-c2cccc(NS(C)(=O)=O)c2)cn1 | -19% | 0% | -15% | -4%
COc1ccc(NC(=O)c2cc3c(=O)n(C)c4ccccc4c3n2C)cc1OC | -12% | 4µM* | ? | -2%
CC1(C)CC2C1CCC1(C)OC2(C)CCC1O (configuration not stated) | 1% | nt | -6% | -9%
CNc1oc(-c2ccco2)nc1C#N | 8% | 8% | -10% | -3%
O=C1c2ccccc2C(Nc2ccc3c(c2)OCO3)N1Cc1ccco1 (configuration not stated) | ? | 5% | 25µM* | nt
COc1ccc(CCNc2oc(Cc3ccccc3)nc2C#N)cc1OC | 5% | 10µM* | ? | 1%
COCCN1C(=O)c2ccccc2C(C(=O)NCC2CCCO2)C1c1c[nH]c2ccccc12 (configuration not stated) | 13% | 3% | -25% | -1%
O=C(Nc1nc(-c2ccccn2)cs1)c1ccc(S(=O)(=O)N2CCCCC2)cc1 | 40% | 18% | 25µM* | nt
CCNc1ncc2nc(-c3ccc(OC)cc3)c(=O)n(-c3ccc(OC)cc3)c2n1 | -2% | ? | -18% | -3%
O=C(Nc1cccc(F)c1)N1CCCC2(CCN(C(=O)c3ccco3)CC2)C1 | 0.32µM* | -8% | -22% | 27%
SMILES | 15-hLO inh | CRE-bla Fsk | ERK AVP inh | ALOX15B inhib
CCc1nc(N)c(C#N)c(-c2ccc(OC)c(OC)c2)c1C | 4% | ? | -9% | 1%
COc1cc(-c2nc(S(=O)(=O)c3ccc(C)cc3)c(N(C)C)o2)cc(OC)c1OC | -6% | 2µM* | -13% | -7%
COc1ccccc1N1CCN(C/C=C/c2ccc(N(C)C)cc2)CC1 | 25µM* | -11% | 16µM* | 38%
Nc1cc(S(=O)(=O)O)ccc1O | -3% | -6% | 6% | 0%
CCc1cccc2nc3c(c([Si](CC)(CC)CC)c12)Cn1c-3cccc1=O | nt | 10µM* | -11% | -22%
CCN(CC)c1nc(Nc2ccccc2)nc(Oc2ccc(=O)[nH]n2)n1 | -23% | ? | -24% | 12%
Cc1cc(C)nc(-n2nc(C)c(Sc3ccc(F)cc3)c2N)n1 | 19% | 2µM* | 18% | 35%
CCOC(=O)c1[nH]c(C)c(C(=O)OCCN2C(=O)c3ccccc3C2=O)c1C | -1% | 2.5µM* | 13% | -18%
CCN(CC)CCCC(C)n1c(-c2ccccc2)nc2c(N3CCOCC3)nc(C)nc21 (configuration not stated) | 3% | 5% | 12% | 15%
O=C(O)c1ccc(Cl)c2c1C1C=CCC1C(c1ccccn1)N2 (configuration not stated) | 16µM* | -13% | ? | 7%
C=CCn1c(SCC(=O)NCC2CCCO2)nc2scc(-c3ccco3)c2c1=O (configuration not stated) | -17% | 6.3µM* | -24% | -20%
